PubChem BioAssay AID504941 (Broad Institute, 2011)
The campaign covered roughly 1,200 compounds. About 170 (14%) were called active. No rule for the calls is given here. Not all results are given here. Results with a measured potency or affinity are listed apart.

Assay: E. coli Tat export inhibitors, dose response, cherry-pick, set 2, plate reader (AID 504941)
Conditions: E. coli Tat transport reporter; series mostly up to 38 µM; activity change, negative = inhibition: at the top concentration

Activity change, negative = inhibition, inactive:
CN(C(=O)c1cc2sccc2n1C)C1CCCCC1 -5.46%, O=C(CCSc1ccccc1)NCC1CCCO1 (configuration not stated) -12.9%, O=C(C1CCCO1)N1CCN(c2c3c(nc4cc(-c5ccc(F)cc5)nn24)CCC3)CC1 (configuration not stated) 6.78%, CCOc1ccc(Br)cc1CNCCN1CCOCC1 8.37%, O=C(c1ccc2nc[nH]c2c1)N1CCN(c2ncc(C(F)(F)F)cc2Cl)CC1 -6.11%, Cn1c(SCC(=O)NCc2cccs2)nnc1-c1ccc(S(=O)(=O)N2CCCC2)cc1 4.13%, CN(C)S(=O)(=O)c1cccc(NC(=O)C2CCN(S(=O)(=O)c3cccs3)CC2)c1 -4.43%, O=C(Cn1cc2c(n1)CCCCC2)N1CCc2ccccc2C1 -0.285%, CC(/C=N/NC(=O)c1n[nH]c2c1CCC2)=C\c1ccccc1 -7.52%, CCC(CO)NC(=O)c1cccc(S(=O)(=O)N2c3ccccc3CC2C)c1 (configuration not stated) -5.23%, CC(C)S(=O)(=O)C1=NSC2=NC(=O)/C(=C\c3ccc(-c4cccc(C(=O)O)c4)o3)C(=N)N21 -12.2%, O=C(Nc1cc(N2CCOCC2)ncn1)c1ccccc1 13.4%, O=C(O)c1ccc(NC2=C(N3CCOCC3)C(=O)c3ccccc3C2=O)cc1 0.607%, O=C(COC(=O)Cn1cnc2ccccc2c1=O)NCC12CC3CC(CC(C3)C1)C2 4.59%, CC(=O)NC1=NN(C(C)=O)C2(S1)C(=O)N(C(C)C)c1ccc(C)cc12 (configuration not stated) 5.85%, Cc1cc(-c2c(C)[nH]n(-c3ccc(Cl)cc3)c2=O)n(-c2ccc(Cl)cc2)n1 13.9%, COC(=O)COc1cc2ccccc2cc1C(=O)Nc1ccccc1 20.3%, O=[N+]([O-])c1cccc(COc2cccc(CN3CCCCC3)c2)c1 2.01%, CS(=O)(=O)N1CCN(C(=O)c2cccnc2)CC1 -7.67%, CC1(C)CC(=O)C=C(NCCN2CCN(C(=O)Nc3ccccc3)CC2)C1 0.237%, CC(C)(C)NC(=O)C[C@H]1C[C@H](C(=O)N2CCOCC2)[C@@]2(CCC3CCCC3)c3[nH]c4cc(-c5ccco5)ccc4c3CCN2C1=O 18.4%, O=C(NCc1cccc(Cl)c1)c1cnn2c1NC(c1ccco1)CC2C(F)(F)F (configuration not stated) 25.9%, O=C(CSc1nc2ccccc2c(=O)[nH]1)N1CCN(c2ccccc2F)CC1 2.64%, CC1Cc2cc(/C(O)=C3/C(=O)C(=O)N(Cc4ccco4)C3c3cccs3)ccc2O1 (configuration not stated) -10.5%, CC(C)c1ccc(OCC(=O)NC2=NCCS2)cc1 0.906%, O=C(CNc1ccc(Cl)cc1)c1ccc(Br)cc1 7.08%, CCCCOC(=O)C1=C(C)NC(=O)NC1c1ccc2c(c1)OCO2 (configuration not stated) 3.59%, CCN1CCCC1CNC(=O)C(=O)NC(C)C (configuration not stated) -9.28%, COc1cc(CNCc2ccccn2)ccc1OCc1c(Cl)cccc1Cl 7.91%, CC1CN(S(=O)(=O)c2ccc(C(=O)Nc3ccccc3F)cc2)CC(C)O1 (configuration not stated) -8.54%, Cc1c(NC(=O)Nc2ccccc2)cccc1[N+](=O)[O-] -14%, Clc1ccc(C2[C@H]3CN(Cc4cccnc4)[C@H](c4ccccc4)C34CC2(c2ccccc2)C4)cn1 (some centres not stated) 10.2%, Cc1ccc(NC(=O)CCCc2nc3ccccc3s2)c(O)c1 -3.12%, Cc1cnc(C(=O)OCC(=O)Nc2sc3c(c2C#N)CCC3)cn1 4.32%, N#Cc1cn(CC(=O)N2CCCc3ccccc32)c2ccccc12 46.6%, COc1cc(S(=O)(=O)Nc2cc(C)cc(C)c2)ccc1F 3.51%, COc1ccc(OC2OC3COC(c4ccco4)OC3C(O)C2NC(C)=O)cc1 (configuration not stated) 16.8%, Cc1ccc(C(=O)CN2/C(=C(\O)c3ccccc3)C(=O)c3ccccc3S2(=O)=O)c(C)c1 11.6%, CC(=O)c1c(C)[nH]c(C(=O)Nc2ccccc2N2CCOCC2)c1C 0.693%, Clc1ccccc1-c1nn2c(-c3ccncc3)nnc2s1 19.8%, COc1cccc(C(=O)NCCS(=O)(=O)NCc2ccccn2)c1 38.8%, O=C(O)CN1C(=O)CC(Cc2ccc(Cl)cc2)C1=O (configuration not stated) 10.2%, Cc1c(N2C(=O)c3cccc4cccc(c34)C2=O)c(=O)n(-c2ccccc2)n1C 15.6%, CCOC(=O)c1ccccc1-n1nnnc1C -44.4%, CCOC(=O)c1c2c3c(c(Cl)ccc3[nH]c1=O)C(=O)c1ccccc1-2 23.7%, CCCCN1CC(COCc2ccccc2)Oc2cccc(N3CCCC3)c2S1(=O)=O (configuration not stated) -13.8%, CC(=O)Nc1cccc(Oc2nc(C(F)(F)F)nc3ccccc23)c1 -40.1%, COc1ccc(NS(=O)(=O)c2cc(NC(=O)CCc3ccc(OC)c(OC)c3)ccc2N2CCOCC2)cc1 -12.1%, O=C(CNC1CCCCCC1)Nc1ccccc1N1CCCCC1 -20.1%, O=C(CNC1CCCCC1)Nc1cc(S(=O)(=O)N2CCOCC2)ccc1Cl -39.9%, COC(c1ccccc1)c1nnc(CCC(=O)N(C)C(C2CC2)C2CC2)o1 (configuration not stated) 13.3%, CCOC(=O)C1(Cc2cccc(F)c2)CCN(C2CCOCC2)CC1 13.1%, COc1ccc(/C=N/Nc2ccccn2)cc1O -6.92%, C(=N\n1cncn1)/c1ccc(N2CCOCC2)cc1 5.88%, CC(NC(=O)c1ccc([N+](=O)[O-])cc1[N+](=O)[O-])c1ccc(-c2ccccc2)cc1 (configuration not stated) 4%, CCOc1ccc(NC(=O)c2ccc(NC(=O)COC(=O)Cc3ccc(OC)cc3)cc2)cc1 9.01%, Cc1ccc(-n2nnnc2SCC(=O)Nc2ccc3c(c2)OCCO3)cc1C 35.1%, Cn1ncc(Cl)c1C(=O)NCc1ccc(Cl)cc1 7.63%, COC(=O)c1ccc(OC(=O)c2nn(C)cc2Cl)c(OC)c1 -31.2%, O=C(Cc1ccccc1Cl)c1ccccc1 11.6%, CCN(Cc1ccccc1)S(=O)(=O)c1c[nH]c(C(=O)OC)c1 -11.8%, O=C(O)Cn1cc(C(=S)N2CCOCC2)c2ccccc21 3.92%, CCCCc1ccc(N=N/C(C(=O)Nc2ccc(NC(C)=O)cc2OC)=C(/C)O)cc1 1.99%, CC(=O)NC(Cc1ccc(F)c(F)c1)C(=O)NC1CCN(c2c(Cc3ccccc3)c(C)nc3ncnn23)CC1 (configuration not stated) 12.8%, O=C1CC(c2cc(-c3ccccc3)no2)C1 10.3%, CNC(=O)CNC(=O)Nc1ccc(C)cc1 22.2%, CCN(C[C@H]1N[C@@](Cc2ccccc2)(C(=O)OC)[C@H]2C(=O)N(C)C(=O)[C@@H]12)C(C)=O 1.98%, Cn1cc(CN2CCC(CO)(CCCc3ccccc3)CC2)c(-c2ccccc2)n1 12%, Cc1ccc(NC(=O)c2ccc(Oc3ncccn3)cc2)cc1 0.345%, Cc1cc(=O)[nH]c(SCC(=O)NCc2ccc3c(c2)OCO3)n1 -7.75%, CC(C)C(=O)Nc1ccc(Nc2ccccc2)cc1 9.17%, CCCCOc1ccc(NC(=O)c2cc(F)c(F)cc2Cl)cc1 8.26%, O=C(Cn1nc(C(=O)O)c2ccccc2c1=O)NCc1ccco1 34%, O=C(NCCc1ccccc1)c1n[nH]c2ccccc12 12%, CCc1ccc(C(C(=O)NC2CCCC2)N(CCOC)C(=O)CCC(=O)Nc2cc(C)on2)cc1 (configuration not stated) 0.853%, Cc1nc(SCc2ccc(C(=O)O)cc2)c2c(C)c(C)sc2n1 9.12%, CN(C)CCCNC(=O)C(=O)NCC1CCCO1 (configuration not stated) 21.6%, CCO[C@@H]1OC(C(=O)O)=C[C@H](C)[C@H]1CCCO 15.7%, CC(=O)Oc1ccc(C(=O)Cc2ccccn2)c(O)c1 -34.4%, CC(C)[C@@H](C(=O)N1CCNCC1)n1cc(CCO)nn1 15.8%, NS(=O)(=O)c1ccc(CCNc2nc(C(F)(F)F)nc3ccccc23)cc1 -18.2%, CCOC(=O)c1cnn(-c2cc(C)c3ccccc3n2)c1N 0.267%, CCSC(=O)NC12CC3CC(CC(C3)C1)C2 12%, Cc1ccc(C)n1-c1ccc(-c2ccnc(N)n2)cc1 -3.79%, O=[N+]([O-])c1cccc(N(CC(O)CN2CCCCC2)S(=O)(=O)c2ccccc2)c1 (configuration not stated) -2.2%, C#CC(C)(CC)NC(=O)c1cc2cccc(CC=C)c2oc1=O (configuration not stated) -4.26%, COc1ccc(S(=O)(=O)N2CCC(C(N)=O)CC2)cc1 -6.67%, CCOC(=O)c1c(NC(=O)CSc2n[nH]c(CNc3ccccc3)n2)sc(C)c1C -2.05%, C=CCN1C=C2C(=O)C(C)(OC(=O)c3ccc(OC)cc3)C(=O)C(c3ccco3)=C2C=C1CCCC (configuration not stated) -17.3%, O=C(O)c1cccc(NC(=O)c2ccccc2)c1 7.3%, CC(C)N(c1ccccc1)c1ccc(NC(=O)COC(=O)CCN2C(=O)c3cccc([N+](=O)[O-])c3C2=O)cc1 -0.764%, O=C(CSc1cn(CCNC(=O)c2c(F)cccc2F)c2ccccc12)NCC1CCCO1 (configuration not stated) -4.72%, O=C(CSc1ncnc2c1nnn2Cc1ccccc1F)NCC1CCCO1 (configuration not stated) -22.2%, Cc1ccccc1OCC(=O)Nc1ccc(S(=O)(=O)Nc2onc(C)c2C)cc1 14.2%, O=C(/C=C/Nc1ccccc1Br)c1ccccn1 -9.87%, CC1(C)CC(NC(=O)c2ccc(-c3ccc([N+](=O)[O-])cc3)o2)CC(C)(C)N1 -19.5%, Cc1ccc(NC(=S)NC(=O)c2ccc(F)cc2)cc1S(=O)(=O)Nc1ccccc1Cl -2.37%, C[C@H]1CN([C@@H](C)CO)C(=O)c2cccc(NS(=O)(=O)c3ccc(F)cc3)c2O[C@H]1CN(C)Cc1ccc(Cl)c(Cl)c1 35.5%, COC(C(=O)Nc1ccnn1C1CCN(C(=O)c2ccc(C=O)cc2)CC1)c1ccccc1 (configuration not stated) -9.7%, Cc1ccc(NC(=O)c2cccs2)cc1S(=O)(=O)Nc1cccc(Cl)c1 22%, Cc1ccccc1-n1c(SCC(=O)N2CCOCC2)nc(O)c(Cc2ccccc2)c1=O -5.11%, COCCn1c(=NC(=O)c2ccc3c(c2)OCCO3)sc2cc(S(N)(=O)=O)ccc21 -9.51%, CN1CCc2c(sc3nc(SCC(=O)N4CCOCC4)nc(N)c23)C1 -3.11%, COC(=O)C1(S(=O)(=O)C2(C(=O)OC)CCCC2)CCCC1 -3.26%, Cc1ccc(NCc2nnc3n2CCCCC3)c(C)c1 20.5%, O=c1cc(O)nc[nH]1 -1.49%, CC1(C)CC(=O)C/C(=N\NC(=O)CCc2ccc(S(=O)(=O)N3CCOCC3)cc2)C1 0.359%
